Screening data from PubChem.
Most compounds without a hit are left out; they make up all but 9.4% or so of the library.
ALDH1A1 block = blocks purified human ALDH1A1 activity | P00352 | Purified ALDH1A1, NADH fluorescence, propionaldehyde substrate | Potency, µM (series often up to 75.3 µM), for the others: at the highest dose activity, negative = inhibition, usual class: inhibitors | 7.3% of 220,000 active; active means well fitted inhibition curve with a large enough effect, not every such curve was filed as active; inconclusive means small, poorly fitted or top-dose-only effect, or another doubt; inactive means no such curve, though single readings can be large or run the other way;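 further: potency means the concentration at half of the fitted maximal effect; plate controls were no enzyme wells and a reference inhibitor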
Target sequence (P00352 whole entry, looked up): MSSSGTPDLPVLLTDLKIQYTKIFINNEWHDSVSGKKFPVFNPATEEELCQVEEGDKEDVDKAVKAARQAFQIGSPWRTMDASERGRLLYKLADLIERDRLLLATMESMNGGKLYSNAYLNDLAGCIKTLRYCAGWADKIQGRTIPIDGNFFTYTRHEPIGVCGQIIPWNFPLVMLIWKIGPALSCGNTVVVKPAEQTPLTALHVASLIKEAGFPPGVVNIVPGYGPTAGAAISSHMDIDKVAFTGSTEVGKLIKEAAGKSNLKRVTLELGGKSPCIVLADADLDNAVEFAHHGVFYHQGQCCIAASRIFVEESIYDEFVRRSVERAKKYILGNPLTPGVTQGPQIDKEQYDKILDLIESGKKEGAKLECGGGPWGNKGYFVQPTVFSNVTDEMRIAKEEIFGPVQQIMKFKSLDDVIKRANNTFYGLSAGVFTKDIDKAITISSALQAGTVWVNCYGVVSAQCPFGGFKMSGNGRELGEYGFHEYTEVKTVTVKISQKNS
IMPase cell inh = IMPase inhibition in cells; P97697; CHO-M1 cells, IP1 accumulation, HTRF TR-FRET ratio; inhibition (IP1 accumulation), % at 46.1 µM; 120,000 tested, under 10 active; AID 901; active means well fitted curve in the direction sought with a large enough effect in the signal ratio, not every such curve was filed as active; inconclusive means small, poorly fitted or top-dose-only effect, or a change in a side signal; inactive means no such curve, though single readings can be large or run the other way; the % refers to the signal ratio;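 further: cells stimulated with carbachol in lithium chloride buffer; plate controls were DMSO basal wells for no effect and reference inhibitor wells for full effect; higher means more IMPase inhibition seen as more IP1 and lower FRET ratio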
Target sequence (P97697 whole entry, looked up): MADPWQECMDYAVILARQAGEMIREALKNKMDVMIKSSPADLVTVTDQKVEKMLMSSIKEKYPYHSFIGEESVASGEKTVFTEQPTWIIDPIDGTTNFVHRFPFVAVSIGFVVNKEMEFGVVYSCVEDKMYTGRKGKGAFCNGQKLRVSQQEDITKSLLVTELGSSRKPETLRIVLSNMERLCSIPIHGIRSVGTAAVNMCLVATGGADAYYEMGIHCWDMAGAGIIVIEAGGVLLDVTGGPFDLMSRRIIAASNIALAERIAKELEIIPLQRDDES
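Carbachol-driven Gq signalling in CHO-M1 cells (2000/well) generates IP1. Compounds that block IMPase raise IP1 and so reduce the FRET signal from Eu-anti-IP1 and d2-IP1 after a 10 min room-temperature lysis.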
HPGD block = blocks human HPGD enzyme activity; P15428; purified HPGD, NADH fluorescence kinetic, PGE2 substrate; Potency, µM, inactives show at the highest dose activity change, negative = inhibition, hits mostly inhibitors; 4.3% of 150,000 active; AID 894; active means well fitted inhibition curve with a large enough effect, not every such curve was filed as active; inconclusive means small, poorly fitted or top-dose-only effect, or another doubt; inactive means no such curve, though single readings can be large or run the other way; further: potency means the concentration at half of the fitted maximal effect; on the % scale 0 is the no-effect control and ±100 the full control effect
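20 nM HPGD preincubated 15 min at room temperature with compound in 50 mM Tris-HCl pH 8, 0.01% Tween 20. Started with 1 mM NAD+ and 30 uM prostaglandin E2; NADH fluorescence (360/450 nm) read 5 times over 30-s intervals, last minus first.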
HTT cytoprotect = Huntington cell model cytoprotection by ATP luminescence; PC12 HTT-Q103 induced, cytoprotection, ATP luminescence, 40 h; Potency, µM (highest dose often 56.4 µM), for inactives: cytoprotection (ATP increase), most hits filed as activators; 0.14% of 230,000 active; AID 1471; further: potency means the concentration at half of the fitted maximal effect; % of control where 0% means no effect; nearly all actives have a fitted effect of over 45% in size
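Stable PC12 Q103-GFP cells in serum-supplemented, phenol red-free DMEM; induction by tebufenozide at 100 nM final; compound dose series; cell viability quantified luminescently from ATP.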
HTT aggregate = mutant huntingtin aggregation inhibition; PC12 HttQ103-GFP aggregates, Acumen cytometry, 40 h; Potency, µM (highest dose often 46.1 µM), for inactives: at the highest dose activity change, negative = inhibition, most hits filed as inhibitors; 1.1% of 220,000 active; AID 1688; further: potency means the concentration at half of the fitted maximal effect; on the % scale 0 is the no-effect control and ±100 the full control effect; nearly all actives have a fitted effect of over 60% in size
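Read-out: GFP aggregate count by laser scanning cytometer (488 nm excitation, 500-530 nm emission, 1–25 µm objects >6 SD above background). Cells: PC12, inducible HTTex1-Q103-GFP, 100 nM tebufenozide; compounds titrated.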
IMPase Li inh = IMPase inhibition in cells with lithium potentiation. CHO-M1 cells, IP1 TR-FRET (IP-One), carbachol + lithium. Potency, µM (highest dose often 59.4 µM), for inactives: top-dose activity, negative = IMPase inhibition, most hits filed as inhibitors. 0.35% of 210,000 active;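 further: IP1 builds up when IMPase is blocked and the TR-FRET signal falls; potency means the concentration at half of the fitted maximal effect; plate controls were basal vehicle for no effect and high inhibitor control for full effect; nearly all actives have a fitted effect of over 50% in size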
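IP1 accumulation measured by competitive TR-FRET in lysed CHO-M1 cells after 30 min compound exposure at 37C, with a small lithium addition to potentiate weak responses. Hill-equation AC50 from ratio and donor-channel data.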
The depositor's hits bear a star; ? = inconclusive; · = no result shown; ! = repeats disagree; [ ] = another dose, or the depositor's remark. Unless noted, the call rests on the fitted dose curve; in most records, active means well fitted curve in the direction sought with a large enough effect; inconclusive means small, poorly fitted or top-dose-only effect, or another doubt; inactive means no such curve, though single readings can be large; an effect the other way counts as inactive or inconclusive.

SMILES	ALDH1A1 block	IMPase cell inh	HPGD block	HTT cytoprotect	HTT aggregate	IMPase Li inh
O=C(Cl)c1ccccc1F	?	·	-14%	?	·	-10%
CCOP(=O)(OCC)C(NC(=O)c1ccccc1)C(Cl)(Cl)Cl (stereo not given)	-4%	·	-10%	·	16%	-7%
Nc1ccc2cc(Br)ccc2c1	18µM*	·	·	-15%	-25%	-15%
CCN1/C(=C\C=C\C2=[N+](CC)c3ccccc3C2(C)C)C(C)(C)c2ccccc21	6%	-5	-7%	-110%	0.56µM*	35%[38.3 µM]
COC(C)C(O)(C(=O)OC1=CCN2CC[C@H](O)[C@H]12)C(C)C (stereo not given in full)	10%	7	4%	-1%[1.9 µM]	·	27%
CC(=O)Oc1ccc2c3c1OC1[C@@H](OC(C)=O)C=C[C@H]4[C@H](C2)N(C)CC[C@]314 (stereo not given in full)	·	·	·	-15%	-11%	·
COc1cc(C(C#N)N2CCOCC2)ccc1O (stereo not given)	14µM*	9	·	1%[10 µM]	2%	·
O=C(Nc1cccc(OC(=O)N2CCOCC2)c1)N1CCOCC1	6%	-10	-5%	-3%	-12%	4%[38.3 µM]
C/C=C1\C[N@@+]2(C)CC[C@@]34C(=C(C=O)[C@H]1C[C@H]32)Nc1ccccc14	?	-2[20.6 µM]	16µM*	2%[40.3 µM]	·	0%
C=C(C)C#N	-8%	·	-4%	-1%	·	-8%
COc1cc2c(cc1OC)[C@@]13CCN4C=C5CCO[C@H]6CC(=O)N2[C@@H]1[C@@H]6[C@H]5C[C@H]43	·	·	·	-3%[10 µM]	·	·
COc1ccc(NC(=S)NCCN2CCOCC2)cc1	1.3µM*	·	·	-11%[10 µM]	0%[9.22 µM]	-2%
CC(C)n1c(=O)c(C=Nc2ccc(Cl)cc2)c(O)n(Cc2ccco2)c1=O	?	·	?	10%[10 µM]	33%	6%
O=C1NC(=O)[C@]2(Cc3ccccc3N3CCN(c4ccccc4)CC32)C(=O)N1c1ccccc1 (stereo not given in full)	25µM*	0	-9%	-5%	11%	4%[38.3 µM]
COC[C@@H]1OC(=O)c2coc3c2[C@]1(C)C1=C(C3=O)[C@H]2CCC(=O)[C@]2(C)C[C@@H]1OC(C)=O	·	·	·	-21%[1.9 µM]	·	·
O=C(O)CSCC(=O)O	1%[13.5 µM]	·	-8%	-1%[10 µM]	·	-3%
COc1cccc(-n2c(CN3CCN(C)CC3)nc3ccc([N+](=O)[O-])cc3c2=O)c1	8%	·	28µM*	2%[10 µM]	1%	1%
Oc1cc(Cl)ccc1Oc1ccc(Cl)cc1Cl	1%	·	7.9µM*	7.1µM*	·	2%
COc1ccc(OCC(=O)N2CCN(Cc3ccc4c(c3)OCO4)CC2)cc1	1%	·	·	11%[10 µM]	-4%[9.22 µM]	5%
CCBr	?	·	1%	-28%	·	-5%
CC(=NCCCN1CCOCC1)c1c(O)n(-c2ccccc2C)c(=O)[nH]c1=O	14µM*	2	-8%	-3%[10 µM]	4%	3%[38.3 µM]
O=C1CCCC2C3CC(CN12)C1CCCCN1C3 (stereo not given)	6%	·	-6%	·	·	2%
CC(=O)[C@@H]1CC[C@@H]2[C@@H]3CCC4=CC(=O)CC[C@@]4(C)[C@H]3CC[C@]21C	-6%[20.9 µM]	1[20.6 µM]	0%	11%[40.3 µM]	·	1%
O=[N+]([O-])c1ccc(N2CCCC2)c2ccncc12	-7%	·	·	-37%	22µM*	18%
CC(C)(COCC1CO1)COCC1CO1 (stereo not given)	1%	·	-10%	-16%	·	15%
SMILES	ALDH1A1 block	IMPase cell inh	HPGD block	HTT cytoprotect	HTT aggregate	IMPase Li inh
C=C(C)Cn1c(-c2cccs2)n[nH]c1=S	?	·	·	-16%[10 µM]	8%[9.22 µM]	-7%
Cc1cc[c]([Sb]2[O]C([C@H](O)[C@H](O)C(=O)O)[C@@H](CO)[O]2)cc1 (stereo not given in full)	3%[13.5 µM]	·	1%	·	·	-3%
O=Cc1ccc(Cl)cc1Cl	-14%	·	-7%	-3%	·	7%
S=c1[nH]nc(-c2ccco2)n1-c1cccc2ccccc12	?	9	?	-4%[10 µM]	5%	16%[38.3 µM]
c1ccc2c(c1)CCNC2	4%	·	-6%	?	·	-8%
CC(=O)c1cccc(NC2=NCC(C)S2)c1 (stereo not given)	-6%	1	14µM*	-1%	7%	-10%[38.3 µM]
CC1Cc2ccccc2N1C(=O)COC(=O)c1ccc(Cl)nc1 (stereo not given)	?	·	·	7%	12%	12%
Cc1ccc(N2C(=O)NC(=O)/C(=C\c3cc(C)n(-c4sc5c(c4C#N)CCCC5)c3C)C2=O)cc1	0.79µM*	0	10µM*	2%[10 µM]	11%	11%
S=C(c1ccc(Cl)cc1)N1CCOCC1	?	2	22µM*	-14%	-8%	-5%[38.3 µM]
CN(C)[C@@H]1C(=O)C(C(N)=O)=C(O)[C@@]2(O)C(=O)C3=C(O)c4c(O)cccc4[C@@](C)(O)[C@H]3[C@H](O)[C@@H]12	28µM*!	?	7.1µM*	-12%	-12%	10µM*!
CC(=O)[C@H]1[C@H](C#N)CC2C3CC=C4C[C@@H](O)CCC4(C)C3CCC21C (stereo not given in full)	-2%	·	-3%	·	·	16%
c1ccc([Se]c2c(-c3ccccc3)[se]c3ccccc23)cc1	9%	·	-4%	-43%	·	5.6µM*
CC(C)CNCCc1ccccn1	16%[13.5 µM]	·	-3%	5%[10 µM]	·	-1%
O=C(CCn1c(=O)oc2ccccc21)N1CCN(C(c2ccccc2)c2ccccc2)CC1	18µM*	13	-19%	-49%	?	13%[38.3 µM]
Nc1nc(N)c(N=Nc2ccc([As](=O)(O)O)c(O)c2)c(N)n1	9%[13.5 µM]	·	-3%	-9%[10 µM]	·	8%
O=C(NCc1ccccn1)c1ccccc1Cl	?	-4	6.3µM*	-11%	0%	34%[38.3 µM]
C=C1C(O)C2OC3(CCC(/C=C/C(C)C4CC(C)=CC5(OC(CC(C)(O)C(=O)O)CCC5O)O4)O3)CCC2OC1C(O)CC(C)C1OC2(CCCCO2)CCC1C (stereo not given)	3%[2.48 µM]	·	-2%	16%[1.9 µM]	·	10%
Cc1ccc(-c2nc3ccccc3c(=O)n2-c2ccncc2)cc1	?	-4	-9%	23%[10 µM]	-19%	7%
N#CC(C#N)=Cc1cccnc1	3.2µM*	·	·	-14%	15%	4%
CC(C)CCn1c(N2CCN(c3cccc(Cl)c3)CC2)nc2c1c(=O)[nH]c(=O)n2C	5%	10	-5%	28%[10 µM]	-5%	34%
CCCCN1C(=O)NC(=O)C2(Cc3cc(C)ccc3N(C)C2)C1=O (stereo not given)	10µM*	-11	-10%	-25%	-5%	22%[38.3 µM]
O=[N+]([O-])c1ccc2nc(N3CCNCC3)ccc2c1	25µM*	6	-16%	-58%	·	3%
CCCCCC1CC(CC(=O)NC(=S)Nc2ccc([N+](=O)[O-])cc2)C(=O)O1 (stereo not given)	10µM*	8	-8%	0%[10 µM]	11%	5%
